The record followed here is PubChem BioAssay (Tox21).

“And” between values parts separate entries of the source, which are not always exact repeats. Identical values can stand only once. Values without a mark were called inactive. Inconclusive results are not listed. The source made the active and inactive calls. Unless noted, the call rests on the fitted dose curve; in most records, active means well fitted curve in the direction sought with a large enough effect in the repeat runs; inconclusive means weak or mixed curves; inactive means no such curve, though single readings can be large; an effect the other way counts as inactive or inconclusive.

Assay [1] can be described thus: qHTS assay for small molecules that induce genotoxicity in human embryonic kidney cells expressing luciferase-tagged ATAD5 - cell viability (AID 651634; calls by dose curve; further: nearly all actives have a fitted effect of over 25% in size; further: potency means the concentration at half of the fitted maximal effect). An outline of the steps: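 Viability read: CellTiter-Fluor fluorescence, 30 min at 37C. Cells: HEK293T, luciferase-tagged ATAD5. Exposure: 15.5 hr, 37C, 5% CO2, compound or DMSO vehicle.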
(qHTS replaces the single test concentration by a dilution series.)

Assay [2] is described as follows: qHTS assay to test for compound auto fluorescence at 590 nm (red) in HepG2 cells (AID 720674). A digest of the protocol:
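Seeding: 2,000 HepG2 cells/well, MEM/10% FBS, overnight 37 C. Dosing: compound vs DMSO. Incubation: 1 hr, 37 C, 5% CO2. Read: fluorescence 540 ex/590 em, Rose Bengal sodium as red reference.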

The nature of assay [3]: qHTS assay to test for compound auto fluorescence at 535 nm (green) in HepG2 cells (AID 720675).
A short description of assay [4]: qHTS assay to test for compound auto fluorescence at 460 nm (blue) in HEK293 cells (AID 720678). An outline of the steps: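 Intrinsic compound fluorescence is recorded in live HEK293 cultures after overnight incubation at 37C, 5% CO2, using excitation 405 nm and emission 460 nm. Values are referenced to triamterene.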
A short description of assay [5]: qHTS assay to test for compound auto fluorescence at 590 nm (red) in HEK293 cells (AID 720679). An outline of the steps:
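Red autofluorescence, HEK293 cells: 2,000 cells/well; attach 4-5 hr 37C; add 23 nL cpd or DMSO; incubate o/n 37C 5% CO2; read Ex540/Em590; Rose Bengal sodium reference.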

A short description of assay [6]: qHTS assay for small molecule agonists of the p53 signaling pathway - cell viability (AID 651633; calls by dose curve; further: nearly all actives have a fitted effect of over 30% in size; further: potency means the concentration at half of the fitted maximal effect). An outline of the steps:
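p53RE-bla cells were treated with compound for 16 hours at 37 C. Cytotoxicity was then measured as CellTiter-Glo luminescence after 30 min at room temperature.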

Assay [7] can be described thus: qHTS assay for small molecule disruptors of the mitochondrial membrane potential - cell viability (AID 720634; calls by dose curve; further: nearly all actives have a fitted effect of over 20% in size; further: potency means the concentration at half of the fitted maximal effect). A digest of the protocol: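 HepG2, 1 hr compound, 37 C. ATP luminescence via CellTiter-Glo, 30 min RT, same well as m-MPI.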
Assay [8] can be described thus: qHTS assay for small molecules that induce genotoxicity in human embryonic kidney cells expressing luciferase-tagged ATAD5 (AID 651632). Further: nearly all actives have a fitted effect of over 15% in size. An outline of the steps: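 Luminescent reporter readout, HEK293T ATAD5-luc line: 16 hr drug exposure (37C, 5% CO2) followed by Amplite, 30 min RT.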
The nature of assay [9]: qHTS assay for small molecule disruptors of the mitochondrial membrane potential (AID 720635). Further: potency means the concentration at half of the fitted maximal effect. An outline of the steps: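 HepG2 cells exposed to compound 1 hr at 37C, then Mito-MPS dye 30 min. Ratio read of aggregate (540/590 nm) versus monomer (490/535 nm) fluorescence.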
On the % scale 0 is the no-effect control and ±100 the full control effect.

As to `CNc1ccc(O)cc1`, the Potency entry in assay [1], in [2], in assay [3], in [4] and in assay [5] was “inactive” in each case.
Turning to `CC(C)(C)c1ccc(C(=O)CCCN2CCC(OC(c3ccccc3)c3ccccc3)CC2)cc1`, in assay [6], the Potency is 21.1 µM (active). The Potency entry in assay [1], in assay [7], in assay [2], in assay [3], in [4] and in [5] was “inactive” in each case.
For `CCN(CCC#N)c1ccc(N=Nc2c(Cl)cc([N+](=O)[O-])cc2Cl)cc1`, the Potency entry in [8], in [2], in assay [3], in assay [4] and in assay [5] was “inactive” in each case. For the same molecule, the Potency in [1] was 54.5 µM (active); in assay [7], 19.3 µM (active).
As to `NNc1nc(-c2ccc([N+](=O)[O-])cc2)cs1`, the Potency entry in assay [8], in assay [2], in [3], in assay [4] and in assay [5] was “inactive” throughout. Also, the Potency in assay [1] is 24.3 µM (active); in assay [7], 17.2 µM (active); in assay [9] it was 1.37 µM (active).
Take `CCCCCCCCCCCCCCCC(=O)OC[C@H](O)[C@H]1OC(=O)C(O)=C1O`: the Potency result in assay [8], in assay [7], in assay [9], in assay [2], in [3] and in assay [4] was “inactive” throughout. Besides, the Potency entry in assay [5] is “inactive”.
Consider `O=C(OCC1CO1)C1CCCCC1C(=O)OCC1CO1` (centres undefined), for which the Potency entry in assay [6], in assay [7], in assay [2], in assay [3], in [4] and in [5] was “inactive” throughout.
On to `Cc1cc(O)c2ccccc2c1O`, for which the Potency entry in assay [8], in assay [1], in assay [7], in assay [2], in [3] and in [4] was “inactive” each time. Also, the Potency result in assay [5] was “inactive”.
As for `CCCCCCCCCCCC(=O)NCCCN(C)C`, in assay [6], the Potency is 27.3 µM (active). Besides, the Potency entry in assay [2], in [3], in [4] and in [5] was “inactive” throughout.
As to `O=CC=C(c1ccccc1)c1ccccc1`, the Potency result in [8], in assay [1], in assay [2], in assay [3], in assay [4] and in [5] was “inactive” each time.
`O=C(N/N=C/c1ccccc1O)c1ccncc1`: the Potency in [6] is 3.76 µM (active). The Potency entry in assay [7], in [2], in assay [3], in assay [4] and in assay [5] was “inactive” each time.
Regarding `On1ccccc1=S`, the Potency result in [6], in assay [7], in [2], in assay [3], in assay [4] and in [5] was “inactive” each time. For the same molecule, the Potency in assay [9] is 0.762 µM (active).
As to `CCCCCCCCCCCCCCCC[N+](C)(C)CCN(Cc1ccc(OC)cc1)c1ncccn1`, the Potency entry in [8], in assay [1] and in [7] was “inactive” each time. Moreover, the fluorescence, relative to Rose Bengal in assay [2] was 0.0174% [at 18.6 µM]. In [3], the fluorescence, % of fluorescein control is -0.0711% [at 18.6 µM]. The fluorescence, % of triamterene in [4] is 0.0413% [at 18.6 µM]. For the same molecule, the fluorescence, % of fluorescent control in assay [5] was -0.0306% [at 18.6 µM].
Regarding `S=c1[nH]c2ccccc2s1`, the Potency entry in assay [6], in assay [1], in assay [7], in [2], in [3] and in assay [4] was “inactive” each time. Moreover, in [5], the Potency result is “inactive”. Moreover, the Potency in assay [9] was 26.6 µM (active) and 27.3 µM (active).
For `Cc1ccc2oc(CN(Cc3ccccc3)C(=O)Nc3c(F)cc(F)cc3F)c(-c3ccc(Cl)cc3)c2c1`, the Potency entry in [8], in [2], in assay [3], in [4] and in assay [5] was “inactive” throughout. Further, the Potency in assay [9] is 18.7 µM (active).
Regarding `O=[N+]([O-])c1cc(Cl)c(Cl)c(Cl)c1Cl`, the Potency result in assay [6], in assay [1], in assay [7], in [2], in assay [3] and in assay [4] was “inactive” in each case. Also, the Potency entry in [5] was “inactive”.
Turning to `CC1=C(/C=C/C(C)=C/C=C/C(C)=C/C=O)C(C)(C)CCC1`, the figures for the Potency in assay [6], in assay [1] and in assay [9] were 43 µM (active), 60.8 µM (active) and 15.3 µM (active), respectively. Also, the Potency result in assay [2], in assay [3], in assay [4] and in [5] was “inactive” each time.
Turning to `CCOC(=O)c1nc(C(Cl)(Cl)Cl)n(-c2ccc(Cl)cc2Cl)n1`, the Potency entry in assay [8], in assay [1], in assay [2], in assay [3], in [4] and in [5] was “inactive” each time.
With `COc1cccc(N)c1`, the Potency entry in assay [6], in [7], in assay [2], in assay [3], in assay [4] and in [5] was “inactive” in each case.
For `O=[N+]([O-])c1cc([N+](=O)[O-])c2ccc(S(=O)(=O)O)cc2c1O`, the Potency entry in assay [6], in assay [7], in assay [9], in assay [2], in assay [3] and in assay [4] was “inactive” in each case. The Potency result in assay [5] was “inactive”. Also, the Potency in assay [1] was 21.6 µM (active).
As for `CN1CCC(Nc2ncc3ncnc(Nc4ccc(F)c(Cl)c4)c3n2)CC1`, the Potency entry in [6], in assay [1], in assay [7], in assay [2], in assay [3] and in assay [5] was “inactive” in each case.
As to `[Cl][Au]([Cl])[Cl]`, the Potency in assay [6] was 68.6 µM (active); in assay [1] it was 30.6 µM (active). Also, the Potency entry in assay [7], in [2], in assay [3], in assay [4] and in assay [5] was “inactive” in each case.
